Measured values from PubChem BioAssay (EPA / NIEHS).
The source made the active and inactive calls. How the source made its calls: active means hit-call score of the fitted dose curve at least 0.9, where 1 is the maximum; inactive means score below 0.9.

Columns and labels:
[1] = read-out: Low-density lipoprotein receptor (LDLR), LDLR (gene 3949); assay: BSK_CASM3C_LDLR: BioMAP Diversity Plus: CASM3C Assay for Low-density lipoprotein receptor (LDLR) Biomarker Activity (AID 2283045); settings: primary human coronary artery smooth muscle cells; actives raise or lower the signal;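 further: LDLR protein level on the cell surface quantified by ELISA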
[2] = read-out: Monocyte Chemoattractant Protein-1 (MCP1), CCL2 (gene 6347); assay: BSK_CASM3C_MCP1: BioMAP Diversity Plus: CASM3C Assay for Monocyte Chemoattractant Protein-1 (MCP1) Biomarker Activity (AID 2283046); settings: primary human coronary artery smooth muscle cells; actives raise or lower the signal
[3] = BSK_CASM3C_Proliferation: Cell Proliferation Assessment in the BioMAP Diversity Plus: CASM3C Assay (AID 2283047); settings: primary human coronary artery smooth muscle cells;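 further: sulforhodamine B total protein stain as relative cell number at 560 nm; sub-confluent cells exposed 48 h before staining; fitted both ways against DMSO so gain or loss of cell number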
[4] = read-out: Monokine induced gamma interferon (MIG), CXCL9 (gene 4283); assay: BSK_CASM3C_MIG: BioMAP Diversity Plus: CASM3C Assay for Monokine induced gamma interferon (MIG) Biomarker Activity (AID 2283048); settings: primary human coronary artery smooth muscle cells; actives raise or lower the signal;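 further: MIG protein level measured by ELISA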
[5] = read-out: serum amyloid A (SAA), SAA1 (gene 6288); assay: BSK_CASM3C_SAA: BioMAP Diversity Plus: CASM3C Assay for serum amyloid A (SAA) Biomarker Activity (AID 2283049); settings: primary human coronary artery smooth muscle cells; actives raise or lower the signal
[6] = BSK_CASM3C_SRB: Viability Assessment in the BioMAP Diversity Plus: CASM3C Assay (AID 2283050); settings: primary human coronary artery smooth muscle cells;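 further: cells exposed to compound for 24 h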
[7] = read-out: Thrombomodulin, THBD (gene 7056); assay: BSK_CASM3C_Thrombomodulin: BioMAP Diversity Plus: CASM3C Assay for Thrombomodulin Biomarker Activity (AID 2283051); settings: primary human coronary artery smooth muscle cells; actives raise or lower the signal;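 further: thrombomodulin protein level measured by ELISA 24 h after dosing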
[8] = read-out: Tissue Factor, F3 (gene 2152); assay: BSK_CASM3C_TissueFactor: BioMAP Diversity Plus: CASM3C Assay for Tissue Factor Biomarker Activity (AID 2283052); settings: primary human coronary artery smooth muscle cells; actives raise or lower the signal;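 further: cell surface tissue factor protein level read by ELISA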
[9] = read-out: Interferon-gamma inducible Protein 10 (IP10), CXCL10 (gene 3627); assay: BSK_hDFCGF_IP10: BioMAP Diversity Plus: hDFCGF Assay for Interferon-gamma inducible Protein 10 (IP10) Biomarker Activity (AID 2283053); settings: primary human foreskin fibroblasts; actives raise or lower the signal
Method in brief: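 Cells: human dermal foreskin fibroblasts. Exposure: 24 h post-dosing. Detection: IP-10 ELISA, with values expressed against DMSO controls and fitted in both directions.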

[10] = read-out: Urokinase-type plasminogen activator receptor (uPAR), PLAUR (gene 5329); assay: BSK_CASM3C_uPAR: BioMAP Diversity Plus: CASM3C Assay for Urokinase-type plasminogen activator receptor (uPAR) Biomarker Activity (AID 2283054); settings: primary human coronary artery smooth muscle cells; actives raise or lower the signal;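 further: cell-surface uPAR protein level quantified by ELISA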
[11] = read-out: Vascular cell adhesion molecule 1 (VCAM1), VCAM1 (gene 7412); assay: BSK_CASM3C_VCAM1: BioMAP Diversity Plus: CASM3C Assay for Vascular cell adhesion molecule 1 (VCAM1) Biomarker Activity (AID 2283055); settings: primary human coronary artery smooth muscle cells; actives raise or lower the signal;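 further: VCAM-1 protein level quantified by ELISA on the cells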
[12] = read-out: Collagen III, COL3A1 (gene 1281); assay: BSK_hDFCGF_CollagenIII: BioMAP Diversity Plus: hDFCGF Assay for Collagen III Biomarker Activity (AID 2283056); settings: primary human foreskin fibroblasts; actives raise or lower the signal
Method in brief: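 Human foreskin fibroblast primary cultures sampled 24 h after dosing; Collagen III quantified by ELISA. Signal fitted bidirectionally against DMSO baseline.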

[13] = read-out: Epidermal growth factor receptor (EGFR), EGFR (gene 1956); assay: BSK_hDFCGF_EGFR: BioMAP Diversity Plus: hDFCGF Assay for Epidermal growth factor receptor (EGFR) Biomarker Activity (AID 2283057); settings: primary human foreskin fibroblasts; actives raise or lower the signal
Method in brief: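 Dosing human primary skin fibroblasts, then measuring surface EGFR by ELISA at 24 h, gives the endpoint; gains and losses relative to DMSO were fitted in both directions.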

[14] = read-out: Interleukin-8 (IL8), CXCL8 (gene 3576); assay: BSK_hDFCGF_IL8: BioMAP Diversity Plus: hDFCGF Assay for Interleukin-8 (IL8) Biomarker Activity (AID 2283058); settings: primary human foreskin fibroblasts; actives raise or lower the signal
Method in brief: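 Primary human foreskin fibroblasts (hDFCGF system) dosed with chemical; IL-8 measured by ELISA 24 hours later. Bidirectional curve fitting relative to DMSO baseline; cytotoxicity tracked in parallel cultures by SRB total protein staining.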

[15] = BSK_hDFCGF_Proliferation: Cell Proliferation Assessment in the BioMAP Diversity Plus: hDFCGF Assay (AID 2283059); settings: primary human foreskin fibroblasts;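 further: curves fitted for both rise and fall of signal versus DMSO baseline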
Method in brief: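 Steps: dose primary human dermal fibroblasts (foreskin); […] fix in 10% TCA; stain with 0.1% SRB; read 560 nm; fit gain or loss of signal against DMSO.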

[16] = read-out: Macrophage colony-stimulating factor (MCSF), CSF1 (gene 1435); assay: BSK_hDFCGF_MCSF: BioMAP Diversity Plus: hDFCGF Assay for Macrophage colony-stimulating factor (MCSF) Biomarker Activity (AID 2283060); settings: primary human foreskin fibroblasts; actives raise or lower the signal
Method in brief: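 Human foreskin fibroblast primary cultures; M-CSF measured by ELISA 24 hours after chemical dosing. Bidirectional fitting relative to DMSO, with overt cytotoxicity tracked by parallel SRB total-protein staining (0.1% SRB, 10% TCA fixation, 560 nm).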

[17] = read-out: TIMP metallopeptidase inhibitor 1 (TIMP1), TIMP1 (gene 7076); assay: BSK_hDFCGF_TIMP1: BioMAP Diversity Plus: hDFCGF Assay for TIMP metallopeptidase inhibitor 1 (TIMP1) Biomarker Activity (AID 2283062); settings: primary human foreskin fibroblasts; actives raise or lower the signal
Method in brief: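 Human foreskin fibroblast primary cultures dosed for 24 h; secreted/surface TIMP-1 quantified by ELISA. Bidirectional curve fitting against DMSO baseline; cytotoxicity tracked in parallel cultures by SRB total-protein staining.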

[18] = read-out: Matrix Metallopeptidase 1 (MMP1), MMP1 (gene 4312); assay: BSK_hDFCGF_MMP1: BioMAP Diversity Plus: hDFCGF Assay for Matrix Metallopeptidase 1 (MMP1) Biomarker Activity (AID 2283064); settings: primary human foreskin fibroblasts; actives raise or lower the signal
Method in brief: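 MMP1 levels quantified by ELISA 24 h after dosing human dermal fibroblast cultures, with parallel SRB total-protein staining for overt cytotoxicity. Data fitted in both directions against DMSO baseline.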

[19] = read-out: Vascular cell adhesion molecule 1 (VCAM1), VCAM1 (gene 7412); assay: BSK_hDFCGF_VCAM1: BioMAP Diversity Plus: hDFCGF Assay for Vascular cell adhesion molecule 1 (VCAM1) Biomarker Activity (AID 2283065); settings: primary human foreskin fibroblasts; actives raise or lower the signal;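 on AC50: VCAM-1 protein level quantified by ELISA after 24 h chemical exposure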
Method in brief: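 Human foreskin fibroblast primary cells dosed with chemical, VCAM-1 measured by ELISA at 24 h. Bidirectional curve fitting relative to DMSO as negative control/baseline.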

[20] = read-out: Plasminogen activator inhibitor-1 (PAI1), SERPINE1 (gene 5054); assay: BSK_hDFCGF_PAI1: BioMAP Diversity Plus: hDFCGF Assay for Plasminogen activator inhibitor-1 (PAI1) Biomarker Activity (AID 2283066); settings: primary human foreskin fibroblasts; actives raise or lower the signal
Method in brief: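 Fibroblasts from human foreskin were treated with test chemical. After 24 h, PAI-1 was measured by ELISA. Activity was fitted in both directions relative to DMSO.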

Measured: AC50

CCCCC(CC)COC(=O)c1ccccc1O (stereo not given)
active: [9] 16.4 µM | [12] 6.81 µM | [15] 7 µM | [16] 13.2 µM | [17] 12.8 µM | [18] 17.8 µM | [19] 14.6 µM | [20] 7.32 µM
inactive: all other assays above

O=C1CCCN1CCO
inactive: all assays above

O=Nc1ccc(O)cc1
inactive: all assays above

C/C=C\C/C=C/CCCCCCCCOC(C)=O
inactive: [1] | [2] | [7] | [13] | [14]
active: [3] 26.4 µM | [4] 28.5 µM | [5] 32.3 µM | [6] 36.9 µM | [8] 6.46 µM | [9] 34.3 µM | [10] 32.7 µM | [11] 23.3 µM | [12] 20 µM | [15] 29.7 µM | [16] 29.9 µM | [17] 30.4 µM | [18] 32.9 µM | [19] 24.6 µM | [20] 28.9 µM

C=CC=CC=CCCCCC
active: [3] 5 µM | [11] 5 µM | [12] 7.41 µM | [15] 7.28 µM
inactive: all other assays above

CC(C)(c1cc(Br)c(OCCO)c(Br)c1)c1cc(Br)c(OCCO)c(Br)c1
active: [9] 23.3 µM | [11] 6.14 µM | [12] 4.6 µM | [15] 4.47 µM | [16] 8.17 µM | [17] 25.4 µM | [19] 7.21 µM | [20] 16.2 µM
inactive: all other assays above

CCCCC(CC)COCC1CO1 (stereo not given)
inactive: all assays above

C=CCOCC(O)CCl (stereo not given)
inactive: all assays above

O=C(Cl)c1cc(C(=O)Cl)cc(C(=O)Cl)c1
inactive: [13] | [14]
active: [1] 12.3 µM | [2] 32 µM | [3] 7.85 µM | [4] 29.2 µM | [5] 20 µM | [6] 15 µM | [7] 36.3 µM | [8] 20 µM | [9] 31 µM | [10] 26 µM | [11] 17.8 µM | [12] 21.4 µM | [15] 3.77 µM | [16] 13.6 µM | [17] 13.7 µM | [18] 31.9 µM | [19] 15.2 µM | [20] 29.8 µM
